Some test systems named below: SK-MEL-2 melanoma; EKVX NSCLC; SN12C renal; UO-31 renal; TK-10 renal; ACHN renal; CAKI-1 renal; A498 renal; CCRF-CEM leukemia; MOLT-4 leukemia; RPMI-8226 leukemia; OVCAR-8 ovarian; OVCAR-5 ovarian; OVCAR-4 ovarian; SK-OV-3 ovarian; IGROV1 ovarian; OVCAR-3 ovarian; HS 578T breast; NCI/ADR-RES ovarian.
Common to all, as to assay: NCI-60 one-dose screen, 48 h (100 = growth as untreated, 0 = no growth, -100 = all killed)
Holding throughout (settings): 10 µM unless noted

Growth data for eight compounds are collected here from PubChem BioAssay (NCI).

The panel holds about 83,000 compounds, 20% with a hit somewhere; the sample as a whole holds those more often.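 Percent growth is the endpoint: 0 to 100 indicates growth inhibition (40 means 60% inhibition), 0 means no net growth, and negative values indicate cell death.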 Unmarked numbers belong to inactive results. Calls of active or inactive are those of the source. Rule for the calls: active = growth percent below 10; inactive = the rest.

`CN(C)C(=O)c1cc2cnc(Nc3ccc(-c4csc5c(=O)cc(N6CCNCC6)oc45)cc3)nc2n1C1CCCC1`: the growth was 33.6% in the assay on SK-MEL-2 melanoma; 40.2% with EKVX NSCLC; 24.2% in the assay with SN12C renal; -10% (active) in the assay with UO-31 renal; 26.6% in the assay with TK-10 renal; 16% with ACHN renal. In addition, the growth in the assay with CAKI-1 renal was 43.2%; in the assay with A498 renal, -7.2% (active); with CCRF-CEM leukemia, 1.39% (active); with MOLT-4 leukemia, 4.52% (active); in the assay with RPMI-8226 leukemia, -22.9% (active); with OVCAR-8 ovarian, 20.7%. For the same compound, the growth is 22.9% with OVCAR-5 ovarian; 29.7% in the assay with OVCAR-4 ovarian; 32.2% in the assay with SK-OV-3 ovarian; 15.6% in the assay on IGROV1 ovarian; 20.6% in the assay with OVCAR-3 ovarian; 11.4% in the assay with HS 578T breast. Further, the growth in the assay with NCI/ADR-RES ovarian is 77.5%.
As for `Nc1nc(-c2ccc(F)cc2)cc(-c2cnn(-c3ccccc3)n2)n1`, the growth was 96% in the assay on SK-MEL-2 melanoma; 99.7% in the assay with EKVX NSCLC; 111% in the assay with SN12C renal; 86.8% with UO-31 renal; 121% with TK-10 renal; 100% in the assay on ACHN renal. Besides, the growth in the assay with CAKI-1 renal was 86.2%; in the assay with A498 renal it was 85.9%; in the assay on CCRF-CEM leukemia, 103%; in the assay on MOLT-4 leukemia, 104%; with RPMI-8226 leukemia, 105%; with OVCAR-8 ovarian, 100%. Also, the growth was 110% in the assay with OVCAR-5 ovarian; 111% with OVCAR-4 ovarian; 102% in the assay with SK-OV-3 ovarian; 83.8% in the assay on IGROV1 ovarian; 105% in the assay on OVCAR-3 ovarian; 106% in the assay with HS 578T breast. Moreover, the growth with NCI/ADR-RES ovarian is 106%.
`O=C1NC(=O)C(CC(=O)n2c(-c3ccccc3)nc3ccccc32)C(=O)N1`: the growth is 101% in the assay on SK-MEL-2 melanoma; 93.6% with EKVX NSCLC; 99.5% with SN12C renal; 79.6% in the assay with UO-31 renal; 116% in the assay with TK-10 renal; 101% in the assay with ACHN renal. Further, the growth in the assay on CAKI-1 renal was 90.5%; in the assay on A498 renal, 63.6%; with CCRF-CEM leukemia, 104%; with MOLT-4 leukemia, 108%; in the assay on RPMI-8226 leukemia, 101%; in the assay with OVCAR-8 ovarian, 101%. Also, the growth is 103% in the assay on OVCAR-5 ovarian; 103% with OVCAR-4 ovarian; 98.3% with SK-OV-3 ovarian; 93.3% in the assay on IGROV1 ovarian; 106% with OVCAR-3 ovarian; 102% in the assay with HS 578T breast. In addition, the growth in the assay on NCI/ADR-RES ovarian was 103%.
As for `CCOC(=O)C(CC)n1c(=O)c2cc(OC)c(OC)cc2c2cnc3[nH]ccc3c21` (configuration not stated), the growth was 103% with SK-MEL-2 melanoma; 76.4% in the assay on EKVX NSCLC; 64.9% in the assay on SN12C renal; 37% in the assay on UO-31 renal; 74.2% in the assay on TK-10 renal; 61.8% in the assay with ACHN renal. Moreover, the growth with CAKI-1 renal was 59%; in the assay with A498 renal it was -9.97% (active); in the assay on CCRF-CEM leukemia it was 81.1%; in the assay on MOLT-4 leukemia it was 53.6%; in the assay with RPMI-8226 leukemia it was 70.1%; in the assay with OVCAR-8 ovarian, 80%. In addition, the growth with OVCAR-5 ovarian was 63.8%; in the assay on OVCAR-4 ovarian, 93.3%; in the assay on SK-OV-3 ovarian, 58.5%; in the assay with IGROV1 ovarian it was 19.7%; in the assay with OVCAR-3 ovarian, 76.3%; in the assay with HS 578T breast, 41.7%. Besides, in the assay on NCI/ADR-RES ovarian, the growth was 73.3%.
Take `C=C1CCC2C3(C)COC(c4ccc(SC)cc4)OC3CCC2(C)C1C/C=C1/C(=O)OCC1O` (configuration not stated): the growth with SK-MEL-2 melanoma was 64.8%; in the assay on EKVX NSCLC, 56.1%; in the assay on SN12C renal, 65.6%; with UO-31 renal, 60.7%; in the assay with TK-10 renal, 101%; in the assay with ACHN renal, 74.2%. Moreover, the growth in the assay with CAKI-1 renal is 75.3%; with A498 renal it was 96.7%; in the assay with CCRF-CEM leukemia, 2.76% (active); in the assay on MOLT-4 leukemia it was 5.06% (active); with RPMI-8226 leukemia, 11.6%; in the assay with OVCAR-8 ovarian it was 34.9%. In addition, the growth was 79.1% in the assay with OVCAR-5 ovarian; 59.1% in the assay on OVCAR-4 ovarian; 96.3% with SK-OV-3 ovarian; 99.2% with IGROV1 ovarian; 71.4% in the assay with OVCAR-3 ovarian; 102% in the assay on HS 578T breast. Further, the growth in the assay on NCI/ADR-RES ovarian is 49.8%.
In the case of `CC[C@H](Nc1cc(C)nc(N)n1)c1nc2cccc(NCc3ccc(C(=O)NO)cc3)c2c(=O)n1-c1ccccc1`, the growth in the assay on SK-MEL-2 melanoma was 33.1%; in the assay with EKVX NSCLC, 64.3%; in the assay on SN12C renal, 29%; in the assay with UO-31 renal, 80.1%; in the assay with TK-10 renal, 32.1%; with ACHN renal it was 79.9%. The growth in the assay on CAKI-1 renal is 71.8%; in the assay on A498 renal, -3.63% (active); in the assay with CCRF-CEM leukemia, -11% (active); with MOLT-4 leukemia, -9.86% (active); in the assay on RPMI-8226 leukemia, -17.9% (active); in the assay on OVCAR-8 ovarian, 17.7%. The growth in the assay with OVCAR-5 ovarian was 32.3%; in the assay with OVCAR-4 ovarian it was 49.3%; in the assay with SK-OV-3 ovarian, 29.8%; in the assay on IGROV1 ovarian it was -4.45% (active); in the assay with OVCAR-3 ovarian, 16.4%; in the assay on HS 578T breast, 32.1%. In addition, in the assay with NCI/ADR-RES ovarian, the growth is 90.6%.
`Nc1cc(-c2nc3sccn3c2-c2ccnc(NCCCNS(=O)(=O)c3ccc(F)cc3)n2)ccc1F`: the growth is 60.4% in the assay with SK-MEL-2 melanoma; 58.3% in the assay with EKVX NSCLC; 48.9% with SN12C renal; 30.7% in the assay on UO-31 renal; 98.3% in the assay with TK-10 renal; 32.5% with ACHN renal. Further, the growth in the assay with CAKI-1 renal was 29.7%; with A498 renal, 54.3%; in the assay on CCRF-CEM leukemia, 21.2%; with MOLT-4 leukemia, 34%; in the assay with RPMI-8226 leukemia it was 23%; with OVCAR-8 ovarian, 46.5%. The growth in the assay with OVCAR-5 ovarian was 61%; in the assay with OVCAR-4 ovarian, 55.2%; with SK-OV-3 ovarian, 73.6%; with IGROV1 ovarian it was 39.9%; with OVCAR-3 ovarian it was 79.4%; in the assay with HS 578T breast, 77.4%. Further, the growth in the assay with NCI/ADR-RES ovarian is 47.7%.
Regarding `CN[C@@]12CC3(C=CC(=O)C=C3)O[C@]1(Cc1ccc(OC)cc1)N(C)C(=O)N2`, the growth in the assay on SK-MEL-2 melanoma was 74.1%; with EKVX NSCLC, 75.8%; in the assay with SN12C renal, 44%; with UO-31 renal, 76.2%; in the assay on TK-10 renal, 88.6%; in the assay on ACHN renal it was 44.4%. The growth was 72.9% in the assay on CAKI-1 renal; 75.6% in the assay on A498 renal; 7.27% (active) in the assay with CCRF-CEM leukemia; 73% in the assay with MOLT-4 leukemia; 17.2% in the assay on RPMI-8226 leukemia; 6.34% (active) in the assay on OVCAR-8 ovarian. In addition, the growth in the assay with OVCAR-5 ovarian was 33.1%; with OVCAR-4 ovarian, 60.9%; in the assay on SK-OV-3 ovarian, 108%; in the assay with IGROV1 ovarian, 55.3%; with OVCAR-3 ovarian, 17.3%; with HS 578T breast, 106%. Besides, in the assay on NCI/ADR-RES ovarian, the growth is 61.7%.
